Screening results deposited in PubChem BioAssay by National Center for Advancing Translational Sciences (NCATS).
Cycloheximide cs = Cycloheximide Counterscreen for Small Molecule Inhibitors of Shiga Toxin; cell reporter, cycloheximide protein synthesis inhibition counterscreen; max response, %; actives 12% (n = 300,000); AID 2314, 2010; in the data active = max response mostly above about 13%, no sharp cut-off; inactive = mostly below about 14%; note: read at 38.3 µM for the half of the compounds with a filed dose; 0% is about no effect
SARS PLpro yeast = qHTS of Yeast-based Assay for SARS-CoV PLP | S. cerevisiae expressing SARS-CoV PLpro, growth rescue | Potency, µM (titrated, usually from 32.9 µM), without a hit: at the top dose activity, positive = growth rescue, usual class: activators | actives 0.19% (n = 330,000); note: potency is the fitted concentration of half-maximal effect; 0% is about no effect; nearly all actives have a fitted effect of over 55% in size
Shiga toxin inh = A qHTS for Small Molecule Inhibitors of Shiga Toxin. Vero cells, Shiga toxin protein synthesis inhibition reporter. inhibition, % at 38.7 µM. actives 9.2% (n = 290,000); in the data active = inhibition mostly above about 28%, no sharp cut-off; inactive = mostly below about 43%; note: 0% is about no effect
NS1 function inh = qHTS Assay for Inhibitors of Influenza NS1 Protein Function; Potency, µM (doses to about 46.1 µM), without a hit: at the highest dose activity, positive = more growth; actives 0.4% (n = 270,000); AID 2326, 2010; note: potency is the fitted concentration of half-maximal effect; actives are rising curves; nearly all actives have a fitted effect of over 50% in size
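Recovery from NS1-induced slow growth read by OD600 in budding yeast switched to galactose assay medium (pH 6.0, -URA) at 1:100 dilution. Compound 23 nl per well; the matching strain lacking NS1 serves as control.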
* = called active by the depositor; i = inactive; u = inconclusive; x = not tested or not shown; + = active, no number; ! = not active in a repeat; [ ] = dose if it differs, or a comment. Most compounds without a hit are left out; they make up all but 12% or so of the library. Unless noted, calls come from the whole dose curve.

SMILES | Cycloheximide cs | SARS PLpro yeast | Shiga toxin inh | NS1 function inh
COc1cccc(C(=O)COC(=O)C2CC3CCCC(C2)C3=O)c1 (stereo not drawn) | x | -1.6% | x | x
Cc1cccc(N(C(=O)Cn2nnc(-c3ccccc3F)n2)C(C(=O)NC(C)(C)C)c2ccncc2)c1 (stereo not drawn) | -1.8 | 0.9% | -8.2 | 5.4%
CCNC(=O)c1ccc(NC(=O)CC2SC(N3CCCC3)=NC2=O)cc1 (stereo not drawn) | x | 4.0% | x | x
COc1ccc(-n2c(COc3cccc(C)c3)nnc2SCC(=O)NCc2ccco2)cc1 | 29.7* | -14.6% | 35.3* | -3.3%
C=CCNC(=S)/N=c1/ccccn1CC | -0.6 | -2.1% | -1.1 | -4.5%
O=C(c1ccccc1)c1c2c(cc3sc4ccccc4[n+]13)-c1cccc3cccc-2c13 | 27.5* | -59.1% | 38.0* | -56.1%
N#CCCN1CCN(C(=S)c2ccc(-c3ccc(Cl)c(Cl)c3)o2)CC1 | 16.2 | -9.2% | 35.1 | -47.1%
O=C(O)c1ccccc1C(=O)c1cccs1 | -2.7 | 7.4% | -7.3 | 3.0%
C#CC1(NC(=O)NC(=O)c2c(F)cccc2F)CCCCC1 | -1.9 | 0.0% | -2.3 | 6.0%
Nc1nccnc1C(=O)OCC(=O)NCCc1ccc(S(N)(=O)=O)cc1 | x | 2.8% | x | x
Cn1c(/C=C/c2ccc(Cl)cc2)nc2ccccc2c1=O | 24.5* | -6.4% | 46.2* | -41.2%
O=C(NCCOCCOCCNC(=O)c1cccnc1)c1cccnc1 | 16.7* | -6.1% | 37.5 | -8.9%
CN(C)/C=C/c1onc(-c2ccccc2Cl)c1C#N | 42.0* | -2.9% | 69.3* | x
O=C(Nc1ccc(Cl)cc1)c1ccc(-n2cccn2)c([N+](=O)[O-])c1 | 23.6* | 3.2% | 30.2 | 15.3%
O=C1CC(NN2CCCCC2)C(=O)N1c1ccccc1 (stereo not drawn) | 12.6* | -5.5% | 61.4 | 1.8%
COc1ccc(CNC(=O)CSc2nnnn2-c2ccc(O)cc2)cc1 | -4.3 | 2.4% | -14.2 | -4.6%
O=S(=O)(c1ccc2c(c1)OCCO2)N1CCN(S(=O)(=O)c2ccc(F)cc2F)CC1 | -1.9 | x | 1.0 | x
Cc1nc(-c2ccccc2)c(-c2ccncc2)o1 | -2.2 | x | -10.4 | x
CCOC(=O)c1cnc2c(-c3ccc(F)cc3)cnn2c1C(F)(F)F | 17.4* | -0.4% | 27.5* | -4.6%
Cc1cccc(NC(=S)NC(=O)/C=C/c2ccco2)n1 | 47.7* | 6.3%[6.58 µM] | 121.2* | -71.5%
Cc1ccccc1[N+](=O)[O-] | x | -5.9% | x | x
CNC(=S)N/N=C1\C(=O)c2cccc3cccc1c23 | 22.8* | -6.2% | 22.5 | -14.6%
O=S(=O)(Nc1c(F)cccc1F)c1ccc(Cl)nc1 | x | 2.4% | x | x
CCc1cc(C(=O)N2CCCC(CCC(=O)NCc3cccc(OC)c3)C2)no1 (stereo not drawn) | -1.7 | -0.2% | 3.8 | -2.0%
Cc1ccc(O)c(N=Nc2ccccc2)n1 | x | x | x | -30.2%
SMILES | Cycloheximide cs | SARS PLpro yeast | Shiga toxin inh | NS1 function inh
O=C(Nc1cccc2nsnc12)c1ccc2c(c1)OCO2 | 16.9 | -6.0% | 52.5* | -12.1%
Cc1nc2ccccc2c(=O)n1/N=C/c1ccc(O)cc1O | -1.7 | 2.1% | 15.8 | -0.4%
c1ccc(CSc2ccc3nnc(-c4cccnc4)n3n2)cc1 | -1.2 | 16.1% | -7.5 | -1.3%
O=C(Nc1ccc(NC(=O)c2ccco2)nc1)c1ccccn1 | 27.5* | -29.8% | 20.1 | -107.7%
Cc1ccc(-c2nc3ccccc3s2)cc1NC(=O)c1ccc2c(c1)OCO2 | 6.2 | -3.2% | 24.4 | 1.9%
CCN(Cc1nc2ccccc2c(=O)[nH]1)C(=O)c1cc2c(s1)CCCCC2 | x | 2.0% | x | x
N#Cc1ccccc1NC(=O)Nc1ccc(Cl)cc1 | 8.0 | 1.2% | 30.8 | -47.3%
COc1ccc(NC(=O)CC(c2ccco2)C(C)C)cc1 (stereo not drawn) | 20.6* | -2.0% | 5.6 | 1.1%
O=C(CN1CCOCC1)Nc1nc2ccc(Cl)cc2s1 | 21.6* | -1.3% | 38.5 | 13.5%
CCOc1cc(/C=C(\C#N)C(=O)Nc2cccc(C(=O)O)c2)ccc1OCc1ccc(Br)cc1 | -2.2 | 1.0% | 6.1 | -9.4%
O=C(/C=C/c1ccccc1Cl)NC1CCCCC1 | 32.9* | 0.6% | 26.5* | -2.1%
Cc1ccc(NNC(=O)C(=O)N2CCCCC2)cc1 | 1.5 | -36.4% | -9.7 | -14.2%
COc1cccc(NC(=O)CSc2nc3ccccc3nc2N2CCOCC2)c1 | 23.9*! | -1.0% | 11.5 | -28.1%
COc1ccc(C(=O)/C=C/c2ccc(OC)c(Cn3nnc4ccccc43)c2)cc1 | 0.6 | 21.1% | -7.9 | 19.0%
N#CC1=C(N)Oc2c(c(=O)sc3ccccc23)C1c1ccncc1 (stereo not drawn) | 19.9* | -3.0% | 6.8 | x
CCn1c(SCc2ccc(C(=O)Nc3nccs3)cc2)nnc1-c1ccc(N)cc1 | 19.7* | 0.2% | 45.8 | 18.6%
CCSc1nnc2ccc(-c3ccc(C)cc3)nn12 | 26.0* | -21.8% | 34.1 | -6.9%
Cc1cc(=O)oc2cc(NC(=O)c3ccc(OC(F)F)cc3)ccc12 | 21.4* | -1.2% | 43.2* | -57.5%
O=C(O)c1ccc(N2C(=O)CC(N3CCN(c4cccc(Cl)c4)CC3)C2=O)cc1 (stereo not drawn) | 9.7* | 4.7% | x | 5.2%
O=C(NCCSCc1ccccc1)c1cc(S(=O)(=O)N2CCOCC2)ccc1F | 3.0 | 2.5% | -16.9 | -4.1%
Cc1cccc(NC(=S)NC(=O)CCc2ccccc2)c1 | 17.5* | 14.0% | 72.1* | 9.9%
Cc1[nH]nc(SCC(=O)NC2CCCC2)c1[N+](=O)[O-] | 10.6 | -1.3% | 25.3 | x
CCN1CC=C(c2c[nH]c3ccccc23)CC1 | -1.3 | u | 25.9 | -0.2%
C/C(=N\NC(=O)c1ccccc1O)c1c(O)n(C2CCCCC2)c(=O)[nH]c1=O | 23.4* | 2.8% | 41.2* | 20.3%
Cc1occc1C(=O)Nc1cccc([N+](=O)[O-])c1C | 4.1 | -0.2% | 9.0 | -6.2%
SMILES | Cycloheximide cs | SARS PLpro yeast | Shiga toxin inh | NS1 function inh
Cc1cccc(-n2cc(CN3CCN(Cc4nccn4C)CC3)c(-c3cccc(F)c3)n2)c1 | 29.2* | 0.1% | 52.8* | -2.2%
CCc1ccc(NC(=S)N(CCN2CCOCC2)Cc2ccccc2F)cc1 | 10.0 | 0.7% | 34.4 | x
O=C(N/N=C/C=C/c1ccccc1)c1cccs1 | 41.5* | -4.2% | 75.0* | x
O=C(Nc1ccccc1)c1cccc(N2CCCC2=O)c1 | 33.6* | -10.1% | 40.5* | 0.8%
COc1ccc(C(C(=O)NC(C)(C)C)N(C(=O)CCC(=O)Nc2cc(C)on2)c2c(C)cccc2C)cc1 (stereo not drawn) | -2.0 | -2.3% | 3.3 | 9.2%
CC(C)C(=O)Nc1nnc(-c2ccco2)s1 | 29.4* | 2.1% | 95.1* | 1.5%
Cc1cccnc1NC(=O)C1CCN(S(=O)(=O)c2ccc3ccccc3c2)CC1 | x | -0.5% | x | x
O=[N+]([O-])c1ccccc1OCCOc1ccccc1[N+](=O)[O-] | 17.7* | 0.5% | 49.7* | 3.8%
S=C(c1ccc(-c2cccc(Cl)c2)o1)N1CCOCC1 | 42.6* | -8.8% | 188.0* | -14.9%
COc1ccccc1Nc1nc(-c2sc(NC(=O)c3cccc(Cl)c3)nc2C)cs1 | 13.7* | -1.0% | 10.3 | 5.2%
O=C(Nc1ccccc1F)c1ccc(Br)o1 | 55.3* | 2.5% | +! | 6.1%
Cc1cc(C)c(C(N)=O)c(Nc2ccc3c(c2)OCCO3)n1 | 9.9 | 11.3% | 13.4 | 3.5%
O=C(CCS(=O)(=O)c1cc2c(cc1Cl)NC(=O)CO2)NCc1ccc(F)cc1 | -2.1 | 7.0% | -4.2 | -9.4%
COCC(C)NC(=O)c1cc(-c2ccccc2OC)on1 (stereo not drawn) | 41.0* | 1.1% | 38.6* | -9.2%
